SNCA expr inhib: Primary qHTS assay for inhibitors of alpha-synuclein gene (SNCA) expression; HEK-293 SNCA-luciferase knock-in, luminescence, 24 h; Potency, µM (highest dose often 57.2 µM), usual class: inhibitors; 0.17% of 140,000 active; also: nearly all actives have a fitted effect of over 45% in size
3T3 cytotox: Cytotoxic Profiling in NIH 3T3 Cell Line of Diverse Libraries Using Quantitative High-Throughput Screening; NIH 3T3 viability, CellTiter-Glo ATP luminescence, 48-72 h; Potency, µM (highest dose often 96.7 µM), actives largely listed as inhibitors; 4.3% of 94,000 active; AID 1345082, 2018; also: nearly all actives have a fitted effect of over 55% in size
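First NIH 3T3 cells are plated at 400 cells/well; next compound is pinned in; then plates incubate 48 or 72 hr at 37 °C; finally CellTiter-Glo is added and luminescence read after 10 min.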
HEK cytotox: Cytotoxic Profiling in HEK 293 Cell Line of Diverse Libraries Using Quantitative High-Throughput Screening | HEK 293 viability, ATP luminescence (CellTiter-Glo), 48-72 h | Potency, µM (titrated, usually from 115 µM), usual class: inhibitors | 6.6% of 94,000 active | AID 1345083, 2018; also: nearly all actives have a fitted effect of over 60% in size
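Read-out: CellTiter-Glo ATP luminescence. Cells: HEK 293, 250 cells/well. Exposure: 48 or 72 hr, 37 degree Celsius.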
IP6K1 inh: Primary qHTS assay for small molecule inhibitors of Inositol hexaphosphate kinase 1 (IP6K1); IP6K1 kinase, ADP-Glo luminescence, 2 h; active compounds read low; activity change, % (series mostly up to about 58 µM); 0.81% of 140,000 active; in the data active = activity change below about -25%
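ADP-Glo luminescence measures ADP made by human IP6K1 during a 2 h RT reaction with ATP/IP6 (mix at 1.3 mM/130 uM); top library doses 57.5 and 19.1 uM final.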
SNCA viab count: GF-AFC viability counterscreen for inhibitors of alpha-synuclein gene (SNCA) expression | HEK-293-SNCA-luc viability, GF-AFC fluorescence, 24 h | Potency, µM (highest dose often 57.1 µM), most hits filed as cytotoxic | 0.12% of 150,000 active | AID 1671193, 2021; also: nearly all actives have a fitted effect of over 30% in size
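Cytotoxicity counterscreen: after 24 h compound treatment of genome-edited SNCA-luciferase HEK-293 cells, live-cell protease substrate GF-AFC read by fluorescence after 30 min; activity scaled between DMSO (0%) and medium-only (-100%), curves Hill-fitted.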
FLuc inh: Firefly luciferase inhibition profiling of diverse chemical library using quantitative high-throughput screening. purified P. pyralis luciferase, luminescence, biochemical. Potency, µM (doses to about 115 µM), actives largely listed as inhibitors. 2.5% of 76,000 active. AID 1347043, 2019; also: nearly all actives have a fitted effect of over 65% in size
Target sequence (P08659 whole entry, looked up): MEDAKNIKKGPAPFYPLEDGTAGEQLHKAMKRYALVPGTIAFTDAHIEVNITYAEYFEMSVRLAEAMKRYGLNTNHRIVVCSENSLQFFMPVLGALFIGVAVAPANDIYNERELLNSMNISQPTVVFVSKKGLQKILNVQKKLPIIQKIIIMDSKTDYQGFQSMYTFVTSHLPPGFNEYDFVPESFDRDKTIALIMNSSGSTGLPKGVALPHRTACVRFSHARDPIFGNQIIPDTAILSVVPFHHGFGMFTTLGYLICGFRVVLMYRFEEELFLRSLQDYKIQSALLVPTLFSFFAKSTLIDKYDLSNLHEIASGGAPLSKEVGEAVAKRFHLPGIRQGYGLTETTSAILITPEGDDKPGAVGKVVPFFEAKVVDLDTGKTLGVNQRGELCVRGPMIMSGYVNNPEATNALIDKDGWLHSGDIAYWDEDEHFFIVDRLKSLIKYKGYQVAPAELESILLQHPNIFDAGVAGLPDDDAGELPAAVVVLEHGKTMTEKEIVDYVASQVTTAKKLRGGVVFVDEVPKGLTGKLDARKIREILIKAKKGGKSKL
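Luminescence read by CCD imager after adding enzyme (10nM final) to wells holding compound, titrated in qHTS. Substrates 10uM each D-luciferin and ATP; buffer 50mM Tris acetate pH 7.5, 10mM Mg acetate, Tween-20, BSA.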
Each line names hits and unclear results; the compound was inactive in the other large screens. An excerpt weighted towards active compounds, which were near 7.3% of everything screened. Unless noted, calls follow the shape of the dose curve; as a rule, active = well fitted curve in the direction sought with a large enough effect; inconclusive = small, poorly fitted or top-dose-only effect, or another doubt; inactive = no such curve, though single readings can be large; an effect the other way counts as inactive or inconclusive.

O=C(c1cccc(Cl)c1)N1CCC2(CC1)CCN(Cc1cccs1)c1ccccc1O2	3T3 cytotox inconclusive, HEK cytotox 28µM
CCOC(=O)C1(Cc2ccccc2F)CCCN(C(=O)c2c(C)nc3sccn23)C1 (configuration not stated)	HEK cytotox inconclusive
CC(C)(C)C(=O)N1CCCC(C(=O)N2CCCC(c3nc4ncccc4[nH]3)C2)C1 (configuration not stated)	HEK cytotox inconclusive (no result: FLuc inh)
COc1ccc(NC(=O)c2cc3n(n2)CC(c2ccc(Br)cc2)OC3)cc1OC (configuration not stated)	3T3 cytotox inconclusive, HEK cytotox 45µM, SNCA viab count inconclusive
Cc1nn(-c2ccccc2)c2c1C(C(C)C)N(C1CN(C(=O)c3ccc(F)cc3)C1)C2=O (configuration not stated)	3T3 cytotox inconclusive, HEK cytotox inconclusive (no result: SNCA expr inhib, SNCA viab count, FLuc inh)
COc1cccc(NC(=O)[C@@H]2C[C@H](c3ccc(F)cc3)N(Cc3csc(C)n3)C2)c1	SNCA expr inhib inconclusive, 3T3 cytotox inconclusive, HEK cytotox 63µM, SNCA viab count inconclusive
COCCNc1ncc(C(=O)O)c(-c2cc(F)cc(F)c2)n1	none
Cc1nc([C@H]2CCN(Cc3ccc(C)c(C)c3)C[C@H]2NC(=O)C2CC2)n[nH]1	3T3 cytotox inconclusive
Cn1c(CNC(=O)C2CCN(c3cn[nH]c(=O)c3)C2)nc2ccccc21 (configuration not stated)	3T3 cytotox inconclusive, HEK cytotox inconclusive
COc1ccc(CNC(=O)c2ccc3c(c2)N(C(=O)c2ccc(F)cc2)CC3)cc1OC	3T3 cytotox inconclusive, HEK cytotox 32µM
Cc1ccc(CNC(=O)N2CCC(Oc3ccc(-c4noc(C)n4)cc3)C2)cc1 (configuration not stated)	3T3 cytotox inconclusive, HEK cytotox inconclusive
COC1(c2ccccc2)CCN(C(=O)C2CCCN(C(=O)N(C)C)C2)CC1 (configuration not stated)	none
COc1cccc(-c2ccc(CN3CCCC3C(=O)NCC3CC3)cc2)c1 (configuration not stated)	3T3 cytotox inconclusive, HEK cytotox 45µM (no result: FLuc inh)
COc1ccc(OCc2nc(C3CN(C(=O)C4(c5ccc(OC)cc5)CC4)C3)no2)cc1	SNCA expr inhib inconclusive, 3T3 cytotox inconclusive, HEK cytotox inconclusive
O=C(c1cccc(Cl)c1)N1CCN(C(=O)c2nnn3c2COC(c2ccccc2)C3)CC1 (configuration not stated)	3T3 cytotox inconclusive, HEK cytotox inconclusive
COc1ccccc1C(O)c1nc(Nc2cccc(F)c2)n[nH]1 (configuration not stated)	HEK cytotox inconclusive
COc1ccc(NC(=O)N2CC(Oc3ccc(-c4nc(-c5ccccc5)no4)cc3)C2)cc1	HEK cytotox inconclusive, FLuc inh 1.4µM
COc1ccc(C(=O)N2CCCN(c3cc(-c4ccc(F)cc4)[nH]n3)CC2)c(C)c1	SNCA expr inhib inconclusive, 3T3 cytotox inconclusive, HEK cytotox inconclusive
COc1cccc([S+](=O)([O-])N2CCC3(CC2)CC(=O)Nc2ccccc2O3)c1	HEK cytotox 50µM
COCC(=O)NC1CCCc2c1[nH]c1c(Cl)cccc21 (configuration not stated)	HEK cytotox inconclusive
CN1Cc2ccc(NCc3ccccc3)nc2C(C)(C(=O)NCCOc2ccccc2)C1 (configuration not stated)	3T3 cytotox inconclusive, HEK cytotox inconclusive, SNCA viab count inconclusive, FLuc inh 63µM
COCCCNC(=O)[C@@H]1Cc2cn(Cc3nccn3C)c3cccc(c23)[C@H](CC(C)C)N1	HEK cytotox inconclusive
COc1ccnc(-c2nnc3ccc(N(C)Cc4ccccc4)nn23)c1	SNCA expr inhib inconclusive, 3T3 cytotox inconclusive, HEK cytotox 56µM
O=C(CCc1conc1-c1cccc(F)c1)NCc1ccc(F)cc1	SNCA expr inhib inconclusive, 3T3 cytotox inconclusive, HEK cytotox inconclusive, FLuc inh 45µM
Cc1nc(CN2C[C@H](C(=O)Nc3cccc(F)c3)C[C@@H]2c2ccc(F)cc2)cs1	3T3 cytotox 40µM, HEK cytotox 40µM
COc1ccc(F)cc1-c1ccc(CN2CCC(N[S+](=O)([O-])c3cccc(C(F)(F)F)c3)C2)cc1 (configuration not stated)	3T3 cytotox 12.6µM, HEK cytotox 20µM (no result: SNCA expr inhib, SNCA viab count, FLuc inh)
Fc1ccc(-c2[nH]ncc2CN(Cc2cccnc2)Cc2cccnc2)cc1	3T3 cytotox inconclusive, HEK cytotox inconclusive
CCOc1ccccc1C(=O)N1CCC(N2C(=O)CCC2C(=O)NCc2ccccc2)CC1 (configuration not stated)	none
O=C(NC1CCCCC1)c1nc2cccnc2n(CCc2ccccc2)c1=O	HEK cytotox inconclusive (no result: FLuc inh)
O=C(Nc1ccc2c(N3CCCC3)ncnc2c1)c1c(F)cccc1F	3T3 cytotox inconclusive, HEK cytotox inconclusive
CC(=O)Oc1ccccc1C(=O)Nc1ccc2c(c1)CN(CCc1ccc(F)cc1)C(=O)C(C)O2 (configuration not stated)	SNCA expr inhib inconclusive, 3T3 cytotox 25.1µM, HEK cytotox inconclusive
COc1ccc(CN2CCNc3cc(Nc4ccccc4)ncc3C2)cc1	3T3 cytotox inconclusive, HEK cytotox 71µM, SNCA viab count inconclusive
Cc1nc(CN2C[C@H](C(=O)NCCOc3ccccc3)C[C@@H]2c2ccc(F)cc2)cs1	3T3 cytotox 56µM, HEK cytotox 89µM
CC1=C[C@@H](CNC(C)C)[C@H](C(C)C)C[C@H]1Cc1nnc(-c2ccc([N+](=O)[O-])cc2)o1	SNCA expr inhib inconclusive, 3T3 cytotox 89.1µM, HEK cytotox 79.4µM, SNCA viab count inconclusive
CCc1cc(=O)n(Cc2ccccc2)c(N2CCOCC2)n1	HEK cytotox inconclusive
Cc1cccc(-c2cccc(CN3CCCC(C(=O)N4CCN(C)CC4)C3)c2)c1 (configuration not stated)	3T3 cytotox inconclusive, HEK cytotox 25.1µM (no result: FLuc inh)
COc1ccccc1CN1CCNc2cnc(Oc3ccccc3)cc2C1	3T3 cytotox inconclusive, HEK cytotox inconclusive
Cc1noc(C2CC3(CCN(C(=O)COc4ccccc4)CC3)CN2C)n1 (configuration not stated)	none (no result: FLuc inh)
COc1ccc2[nH]c(C[C@@H]3C[C@@H](C(C)C)[C@H](CNCc4cccnc4)C=C3C)nc2n1	SNCA expr inhib inconclusive, 3T3 cytotox 89µM, HEK cytotox 63µM
O=C(Nc1cccc(F)c1)c1cc(-c2ccc[nH]2)n[nH]1	FLuc inh 2.2µM
O=S(=O)(c1ccc(-c2cc(C(F)(F)F)on2)s1)N1CCN(c2ccccc2)CC1	none (no result: 3T3 cytotox, HEK cytotox, FLuc inh)
COc1ccc2[nH]c(C[C@@H]3C[C@@H](C(C)C)[C@H](CNC(C)=O)C=C3C)nc2n1	3T3 cytotox inconclusive, HEK cytotox 71µM
COc1ccc(CNC(=O)C2CCCN(c3nccc(Nc4ccc(C)cc4)n3)C2)cc1 (configuration not stated)	SNCA expr inhib inconclusive, 3T3 cytotox inconclusive, HEK cytotox 10µM (no result: FLuc inh)
Cc1nc2ccc(C(=O)N3C[C@@H](CN4CCCCC4)[C@@H](CO)C3)cc2s1	none
O=c1[nH]c(N2CCOCC2)nc2c1CCN(Cc1cc(F)ccc1F)CC2	none
CSc1ccc(-c2cccc(CN3CCC(NC(=O)Nc4ccc(Cl)cc4)CC3)c2)cc1	3T3 cytotox 13µM, HEK cytotox 22µM (no result: SNCA expr inhib, SNCA viab count, FLuc inh)
